# Assay results taken from the antibiotic and cytotoxicity screens of Wong et al. (2023).
# Hit rate of the full screen: of about 39,000 compounds, about 1,500 (3.8%) were called active. For the sample, actives were picked, then their nearest neighbours and some compounds at random.
# System: HSkMC (human skeletal muscle cells)
# Test: cytotoxicity call (relative viability < 0.9)
# Conditions: 10 µM
row,SMILES,cytotoxicity call
1,OC[C@H]1CC[C@@H]2O[C@H](CCc3ccc(C#Cc4ccccc4)cc3)[C@@H](n3cc(-c4ccccc4)nn3)C[C@@H]2O1,inactive
2,CCCCCCCCCCCCCCCCOP(=O)([O-])OCC[N+](C)(C)C,inactive
3,COc1ccc([C@H]2CC=CC[C@H](C)Oc3ccccc3C(=O)N(C)[C@@H](Cc3ccccc3)C(=O)N2)c(OC)c1,inactive
4,Cc1noc(C)c1NC(=O)Nc1cccc2c1O[C@@H](CN(C)C(=O)NC(C)C)[C@H](C)CN([C@@H](C)CO)C2=O,inactive
5,Cc1noc(C)c1S(=O)(=O)Nc1cccc2c1O[C@H](CN(C)CC1CC1)[C@H](C)CN([C@H](C)CO)C2=O,inactive
6,C[C@@H]1CN([C@H](C)CO)C(=O)Cc2cc(NS(=O)(=O)c3ccccc3)ccc2O[C@@H]1CN(C)Cc1ccc(Oc2ccccc2)cc1,active
7,C[C@H](CO)N1C[C@H](C)[C@H](CN(C)C(=O)Nc2ccccc2)Oc2ccc(NC(=O)Nc3ccc(C(F)(F)F)cc3)cc2CC1=O,inactive
8,COc1ccc(S(=O)(=O)N(C)C[C@H]2Oc3ccc(NC(=O)C4CC4)cc3CC(=O)N([C@H](C)CO)C[C@H]2C)cc1,inactive
9,C[C@@H]1CN([C@H](C)CO)C(=O)c2c(c3ccccc3n2C)-c2ccccc2CO[C@H]1CN(C)Cc1ccccc1C(F)(F)F,active
10,NC(=O)NCC#Cc1ccc2c(c1)[C@]1(C(=O)N2)[C@H](c2ccccc2OCCO)N2[C@H](c3ccccc3)[C@H](c3ccccc3)OC(=O)[C@H]2[C@@H]1C(=O)N1CCCCCCC1,inactive
11,C=CCC[C@@H](Cc1ccc(F)cc1)C(=O)OC[C@@H]1CCCN1C(=O)[C@@H](CC=C)CC(=O)N(CCO)Cc1ccccc1,inactive
12,C[C@@H]1CCCCO[C@H](CN(C)Cc2ccc(C(F)(F)F)cc2)[C@@H](C)CN([C@@H](C)CO)C(=O)c2cc(NC(=O)Nc3ccccc3)ccc2O1,inactive
13,C[C@@H]1CCCCO[C@@H](CN(C)C(=O)Nc2ccc3c(c2)OCO3)[C@H](C)CN([C@H](C)CO)C(=O)c2cc(NC(=O)Cc3ccccc3)ccc2O1,inactive
14,CS(=O)(=O)O.CSc1ccc2c(c1)C(N1CCN(C)CC1)Cc1ccccc1S2 (stereo unspecified),active
15,COCCC(=O)NS(=O)(=O)c1ccccc1,inactive
16,Cc1ccc(S(=O)(=O)Nc2ccc3c(c2)C(=O)N([C@@H](C)CO)C[C@H](C)[C@@H](CN(C)Cc2ccc(Cl)c(Cl)c2)OCCCC[C@H](C)O3)cc1,active
17,C[C@H]1NC(=O)[C@H](Cc2ccccc2)NC(=O)[C@@]23C(=O)N[C@@H](Cc4ccccc4)[C@@H]2[C@H](C)[C@@]2(C)O[C@H]2[C@H]3/C=C/C/C=C\CNC1=O,inactive
18,COc1ccccc1-c1cnc2c(c1)C(=O)N([C@H](C)CO)C[C@@H](C)[C@H](CN(C)C(=O)c1ccncc1)O2,inactive
19,C[C@H](CO)N1C[C@H](C)[C@H](CN(C)Cc2ccc(Cl)c(Cl)c2)Oc2c(NC(=O)Nc3ccc(F)cc3)cccc2C1=O,inactive
20,O=C1NCc2ccccc21,inactive
21,Cc1ccc(S(=O)(=O)N(C)C[C@@H]2OCCCC[C@H](C)Oc3ccc(NC(=O)Nc4ccc(F)cc4)cc3C(=O)N([C@@H](C)CO)C[C@@H]2C)cc1,inactive
22,C[C@H](CO)N1C[C@H](C)[C@@H](CN(C)Cc2ccc(Cl)c(Cl)c2)Oc2ccc(NC(=O)Nc3ccc(F)cc3)cc2CC1=O,active

row,SMILES,cytotoxicity call
1,C[C@@H]1CN([C@H](C)CO)C(=O)c2cc(NC(=O)Nc3ccc(C(F)(F)F)cc3)ccc2O[C@@H]1CN(C)Cc1ccccc1,inactive
2,Cc1cc(Cl)cc2sc(N(Cc3ccccn3)C(=O)c3ccc(S(=O)(=O)N4CCCC4)cc3)nc12,inactive
3,C[C@@H]1COCC(=O)N1,inactive
4,CCOCCOCCOc1oc(C(=O)NC2CCCCC2)c(-c2ccc(Cl)cc2)c1S(=O)(=O)c1ccc(Cl)cc1,inactive
5,CN1CCN(C(=O)C[C@@H]2C=C[C@H](NS(=O)(=O)c3cccc(F)c3)[C@H](CO)O2)CC1,inactive
6,COc1ccc(NC(=O)N(C)C[C@H]2Oc3ccc(NS(=O)(=O)c4c(C)noc4C)cc3CC(=O)N([C@H](C)CO)C[C@H]2C)cc1,inactive
7,COc1ccc(CN(C)C[C@H]2Oc3ccc(NC(=O)C4CC4)cc3CC(=O)N([C@@H](C)CO)C[C@@H]2C)cc1,inactive
8,C[N+](C)(CCOc1ccccc1)Cc1ccccc1.O=C([O-])c1cc2ccccc2cc1O,inactive
9,Cc1noc(C)c1NC(=O)Nc1ccc2c(c1)C(=O)N([C@@H](C)CO)C[C@@H](C)[C@@H](CN(C)C(=O)NC(C)C)O2,inactive
10,COc1ccc(S(=O)(=O)Nc2ccc3c(c2)CC(=O)N([C@H](C)CO)C[C@@H](C)[C@@H](CN(C)S(=O)(=O)c2ccc(OC)cc2)O3)cc1,inactive
11,C[C@@H]1CCCCO[C@H](CN(C)Cc2ccc(C(F)(F)F)cc2)[C@H](C)CN([C@@H](C)CO)C(=O)c2cc(NC(=O)Cc3ccccc3)ccc2O1,inactive
12,CS(=O)(=O)[C@H]1CCNC1,inactive
13,C[C@H](CO)N1C[C@H](C)[C@H](CN(C)C(=O)NC2CCCCC2)Oc2ccc(NC(=O)C3CC3)cc2CC1=O,inactive
14,Cc1ccc(S(=O)(=O)Nc2ccc3c(c2)C(=O)N([C@@H](C)CO)C[C@@H](C)[C@@H](CN(C)C(=O)c2ccccc2)OCCCC[C@@H](C)O3)cc1,inactive
15,O=C(O)CCNC(=O)c1cncc(O)c1,inactive
16,COc1ccc2c3c([nH]c2c1)[C@H](CO)N(C[C@]13CCN(CC1)Cc1cc(on1)-c1ccccc1)C(=O)Nc1ccc(cc1)F,active
17,COc1ccc(NC(=O)N(C)C[C@@H]2Oc3ccc(NC(=O)CCCCCC(=O)Nc4ccccc4N)cc3CC(=O)N([C@H](C)CO)C[C@H]2C)cc1,inactive
18,CN1CCN(C(=O)C[C@H]2C[C@@H]3c4cc(NS(=O)(=O)c5ccc(F)cc5)ccc4O[C@@H]3[C@@H](CO)O2)CC1,inactive
19,Cc1cc2nc3ccc(N(C)C)cc3[s+]c2cc1N.[Cl-],active
20,Cc1ccc(S(=O)(=O)Nc2ccc3c(c2)CC(=O)N([C@H](C)CO)C[C@@H](C)[C@@H](CN(C)Cc2ccncc2)O3)cc1,inactive
21,C[C@H]1CCCCO[C@@H](CN(C)C(=O)Nc2ccc(C(F)(F)F)cc2)[C@@H](C)CN([C@@H](C)CO)C(=O)c2cc(NS(=O)(=O)c3ccc(Cl)cc3)ccc2O1,inactive
22,NCC[C@H]1CC[C@@H](NC(=O)C2CC2)[C@@H](CO)O1,inactive

row,SMILES,cytotoxicity call
1,COc1ccc(NC(=O)N(C)C[C@H]2Oc3ccc(NC(=O)Nc4ccc(C(F)(F)F)cc4)cc3CC(=O)N([C@H](C)CO)C[C@H]2C)cc1,inactive
2,O=C(C[C@H]1CC[C@H]2[C@@H](COC[C@@H](O)CN2S(=O)(=O)c2ccc(Cl)cc2)O1)N[C@H]1CCN(Cc2ccccc2)C1,inactive
3,C[C@@H]1CN([C@H](C)CO)C(=O)c2cccc(NC(=O)c3nc4ccccc4s3)c2O[C@@H]1CN(C)Cc1ccc(C(F)(F)F)cc1,inactive
4,CC1=C(C)C(=O)C(C(CCCCCC(=O)O)c2ccccc2)=C(C)C1=O (stereo unspecified),inactive
5,C[C@@H]1CN([C@H](C)CO)C(=O)c2cc(NS(=O)(=O)c3ccc(F)cc3)ccc2O[C@@H]1CN(C)Cc1ccc(-c2ccccc2)cc1,active
6,C[C@@H]1CCCCO[C@H](CN(C)Cc2ccc(Cl)c(Cl)c2)[C@@H](C)CN([C@@H](C)CO)C(=O)c2cc(NS(=O)(=O)c3cn(C)cn3)ccc2O1,inactive
7,C[C@H]1CN([C@@H](C)CO)C(=O)c2cccc(NC(=O)c3nc4ccccc4s3)c2O[C@@H]1CN(C)C(=O)Nc1cccc2ccccc12,inactive
8,C[C@H]1CCCCO[C@H](CN(C)C(=O)C2CCCCC2)[C@@H](C)CN([C@@H](C)CO)C(=O)c2cc(NC(=O)Nc3cccc4ccccc34)ccc2O1,inactive
9,COc1ccc(NC(=O)Nc2ccc3c(c2)C(=O)N([C@H](C)CO)C[C@@H](C)[C@@H](CN(C)C(=O)Nc2cccc4ccccc24)O3)cc1,active
10,Cc1noc(C)c1S(=O)(=O)N(C)C[C@@H]1Oc2ccc(NC(=O)C3CC3)cc2CC(=O)N([C@H](C)CO)C[C@@H]1C,inactive
11,C[C@@H]1CCCCO[C@@H](CN(C)Cc2ccc(C(F)(F)F)cc2)[C@@H](C)CN([C@@H](C)CO)C(=O)c2cc(NC(=O)Cc3ccccc3)ccc2O1,inactive
12,C[C@@H]1CN([C@H](C)CO)C(=O)Cc2cc(NC(=O)CCCCCC(=O)Nc3ccccc3N)ccc2O[C@@H]1CN(C)Cc1ccc(Oc2ccccc2)cc1,active
13,C[C@H]1CN([C@@H](C)CO)C(=O)Cc2cc(NS(=O)(=O)c3ccc(Cl)cc3)ccc2O[C@@H]1CN(C)Cc1ccc(C(F)(F)F)cc1,active
14,C[C@@H]1CN([C@H](C)CO)C(=O)c2cc(NS(=O)(=O)c3cccs3)ccc2O[C@@H](C)CCCCO[C@@H]1CN(C)S(C)(=O)=O,inactive
15,Cc1ccc(S(=O)(=O)Nc2ccc3c(c2)C(=O)N([C@H](C)CO)C[C@H](C)[C@@H](CN(C)Cc2ccc(C(F)(F)F)cc2)O3)cc1,inactive
16,COc1ccc(CN(C)C[C@@H]2OCCCC[C@H](C)Oc3ccc(NC(=O)C4CCCCC4)cc3C(=O)N([C@@H](C)CO)C[C@@H]2C)cc1,inactive
17,COc1ccc(S(=O)(=O)N(C)C[C@H]2OCc3cn(nn3)CCCC(=O)N([C@@H](C)CO)C[C@H]2C)cc1,inactive
18,Cc1ccc(S(=O)(=O)Nc2ccc3c(c2)C(=O)N([C@@H](C)CO)C[C@H](C)[C@H](CN(C)Cc2ccc(Cl)c(Cl)c2)O3)cc1,inactive
19,C[C@H]1CN([C@@H](C)CO)C(=O)c2cc(NC(=O)Nc3ccc(C(F)(F)F)cc3)ccc2O[C@@H]1CN(C)C(=O)Nc1ccccc1,inactive
20,C[C@H]1CN([C@@H](C)CO)C(=O)c2cc(NS(=O)(=O)c3ccccc3)ccc2O[C@@H]1CN(C)Cc1ccc(Cl)c(Cl)c1,inactive
21,COc1ccc(NC(=O)Nc2cccc3c2O[C@@H](CN(C)Cc2ccc(Cl)c(Cl)c2)[C@H](C)CN([C@H](C)CO)C3=O)cc1,inactive
22,CCCCCCCCc1ccc(-c2ccc(C(=O)O)cc2)cc1,inactive
